# Measured values taken from PubChem BioAssay.
# Several values for one entry are separate records, joined by “and”; a condition that tells them apart may be missing. Equal values may be shown once. Unmarked numbers belong to inactive results. For some assays here: Entries with a potency or affinity are not part of this list. Activity calls are given as the source filed them. Unless noted, the rule behind the calls is not given here.
# Molecular target: L-lactate dehydrogenase (Plasmodium falciparum (isolate CDC / Honduras)) (UniProt Q27743)
# Assay: PfLDH activity inhibition – cell lysate, 3D7 strain, counter-screen for P. falciparum growth inhibition project (AID 2304);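 note: 0% = vehicle and 100% = reference inhibitor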
# Details: P. falciparum 3D7 crude extract, LDH APAD/NBT absorbance; at 2 µM; active compounds read high
# Sequence of L-lactate dehydrogenase (Plasmodium falciparum (isolate CDC / Honduras)) (Q27743 whole entry, looked up): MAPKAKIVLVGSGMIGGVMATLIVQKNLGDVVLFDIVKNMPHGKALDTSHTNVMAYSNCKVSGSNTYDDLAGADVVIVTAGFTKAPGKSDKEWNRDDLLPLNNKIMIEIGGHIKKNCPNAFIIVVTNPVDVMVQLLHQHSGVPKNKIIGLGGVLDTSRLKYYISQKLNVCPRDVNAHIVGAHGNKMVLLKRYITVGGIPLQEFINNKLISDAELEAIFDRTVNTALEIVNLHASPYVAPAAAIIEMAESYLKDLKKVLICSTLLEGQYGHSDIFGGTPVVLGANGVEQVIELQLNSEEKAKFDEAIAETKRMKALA
row,Structure (SMILES),inhibition [%]
1,CN1CC=C(C=Cc2c[nH]c3ccccc23)CC1,-1
2,CNCC(O)c1cc(Cl)c(Cl)cc1C (stereo not drawn),2
3,[O-]c1n[n+](C2CCCCC2)no1,-5

# Tested on: not listed separately
# Assay: inhibition of 3D7 malaria parasite growth – strain 3D7 (AID 2306);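 note: 0% = DMSO wells and 100% = chloroquine plus artemisinin control wells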
# Details: P. falciparum 3D7 erythrocytic growth, LDH absorbance, 72 h; at 2 µM; active compounds read high
row,Structure (SMILES),growth inhibition
1,c1ccc(C(OCCC2CCN(Cc3cccc4cccnc34)CC2)c2ccccc2)cc1,99% (active)
2,Cc1ccc(C)c(C=CC(=O)NC2CCC(CN3CCC(c4c[nH]c5ccccc45)CC3)CC2)c1 (stereo not drawn),101% (active) and 102% (active)
3,Cc1cc(N)nc2ccc(CNCCc3ccccc3Br)cc12,102% (active)
4,Fc1ccc(N(c2nc(-c3cc(F)cc(C(F)(F)F)c3)cs2)C2CCNCC2)cc1,95% (active)
5,CC(Cc1ccc(SC(C)C)cc1)NCC(O)c1cccc(Cl)c1 (stereo not drawn),99% (active)
6,CC[C@H]1CN2CC[C@@H]1C[C@H]2[C@H](O)c1cc(-c2ccc(F)cc2)nc2ccc(O)cc12,99% (active)
7,CC(=O)Nc1ccc2[nH]cc(C3CCN(CC4CCN(C(=O)/C=C/c5ccc(Cl)c(Cl)c5)CC4)CC3)c2c1,96% (active)
8,COc1ccc(O)c(CN2CCN(c3cc(C)ccc3C)CC2)c1,90% (active)
9,CCN1CC=C(c2c[nH]c3ccccc23)CC1,84% (active)
10,CC[C@H]1CN2CC[C@H]1C[C@H]2[C@H](O)c1cc(/C=C/c2ccc(F)cc2)nc2ccc(OC)cc12,99% (active)
11,O=C(NCc1ccc(S(=O)(=O)N2CCC(CN3CCC(c4c[nH]c5ccccc45)CC3)CC2)s1)c1ccccc1,92% (active)
12,COC(=O)c1ccc(CC(C)NCC(O)c2cccc(Cl)c2Cl)cc1 (stereo not drawn),98% (active)
13,COCCNCc1cccc(-c2ccc(CN(C(=O)Nc3ccccc3)C3CCN(Cc4ccccc4)CC3)cc2)c1,101% (active)
14,C=Cc1cc(OC)c2c(c1)c(=O)oc1c2cc(OC)c2c(O)ccc([C@H]3O[C@H]([C@@H](C)O)[C@H](O)[C@H]3O)c21,95% (active)
15,c1ccc(C(OCCC2CCN(Cc3cccnc3)CC2)c2ccccc2)cc1,99% (active)
16,N#Cc1ccc(N(CC(=O)NCCc2ccccc2)CC2CC2)c2ccccc12,99% (active)
17,Cc1ccc(C)c(N2CCN(Cc3ccccc3O)CC2)c1,100% (active)
18,CC[C@H]1CN2CC[C@H]1C[C@H]2[C@H](O)c1cc(N2CCCC(CO)C2)nc2ccc(OC)cc12 (stereo partly drawn),100% (active)
19,COc1cccc(CN2CCC(CCOC(c3ccccc3)c3ccc(Cl)cc3)CC2)c1O (stereo not drawn),99% (active)
20,CN1CC=C(c2c[nH]c3ccc(-c4ccccc4)cc23)CC1,93% (active)

row,Structure (SMILES),growth inhibition
1,Cc1csc(NC2=NCCN2)n1,99% (active)
2,CSc1ccc(C[C@@H](C)NC[C@H](O)c2cccc(Cl)c2)cc1,97% (active)
3,O=C(c1cc(C(F)(F)F)cc(C(F)(F)F)c1)N1CC[C@H](CCN2CCC3(CC2)C(=O)NCN3c2ccccc2)C[C@H]1Cc1ccc(Cl)c(Cl)c1,100% (active)
4,CC[C@H]1CN2CC[C@H]1C[C@H]2[C@H](O)c1cc(-c2ccc(SC)cc2)nc2ccc(OC)cc12,98% (active)
5,CC(C)CNCc1cccc(-c2cccc(CN(C(=O)Nc3ccccc3)C3CCN(Cc4ccccc4)CC3)c2)c1,102% (active)
6,Cc1ccc(CC(C)NCC(O)c2cccc(C(F)(F)F)c2)cc1F (stereo not drawn),97% (active)
7,O=C(Nc1ccc(Oc2ccccc2)cc1)NC1CCC(CN2CCC(c3c[nH]c4ccccc34)CC2)CC1 (stereo not drawn),101% (active)
8,O=C(/C=C/c1ccc(Cl)c(Cl)c1)N(Cc1ccccc1)C1CCC(CN2CCC(c3c[nH]c4ccccc34)CC2)CC1 (stereo not drawn),101% (active)
9,CNCCCCCCOc1ccc(CC(C)NCC(O)c2cccc(C(F)(F)F)c2)cc1 (stereo not drawn),101% (active)
10,CC[C@H]1CN2CC[C@@H]1C[C@@H]2[C@@H](O)c1cc(-c2ccc(F)cc2)nc2ccc(OC)cc12,98% (active)
11,COCCNCc1ccc(-c2ccc(CN(C(=O)NC3CCCCC3)C3CCN(Cc4ccccc4)CC3)cc2)cc1,94% (active)
12,CCCCn1c(C)c(C(=O)OCC)c2cc(OC(C)=O)c(Br)cc21,98% (active)
13,Cn1cc(CN2CCC(CCOC(c3ccccc3)c3ccccc3)CC2)cn1,99% (active)
14,O=C(Cc1cc(=O)oc2cc(O)ccc12)NC1CCC(CN2CCC(c3c[nH]c4ccccc34)CC2)CC1 (stereo not drawn),96% (active)
15,CC(C)c1ccc(C=CC(=O)NC2CCC(CN3CCC(c4c[nH]c5ccccc45)CC3)CC2)cc1 (stereo not drawn),101% (active)
16,COc1ccc(CC(C)NCC(O)c2cccc(Br)c2)cc1 (stereo not drawn),99% (active)
17,C=C[C@H]1CN2CC[C@@H]1C[C@H]2[C@H](O)c1cc(-c2ccc(F)cc2)nc2ccc(OC)cc12,99% (active)
18,CN1CC=C(C=Cc2c[nH]c3ccccc23)CC1,86% (active)
19,CNCC(O)c1cc(Cl)c(Cl)cc1C (stereo not drawn),98% (active)
20,[O-]c1n[n+](C2CCCCC2)no1,91% (active)

# Molecular target: Calcium-dependent protein kinase 1 (Plasmodium falciparum (isolate 3D7)) (UniProt P62344)
# Assay: PfCDPK1 kinase inhibitors, biochemical, TCAMS library (AID 1159585; cut-off not given, nearly all actives have IC50 up to about 0.98 µM;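 note: inhibitors leave more ATP so luminescence rises with inhibition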)
# Details: recombinant PfCDPK1, Kinase-Glo ATP depletion luminescence
# Sequence of Calcium-dependent protein kinase 1 (Plasmodium falciparum (isolate 3D7)) (P62344 whole entry, looked up): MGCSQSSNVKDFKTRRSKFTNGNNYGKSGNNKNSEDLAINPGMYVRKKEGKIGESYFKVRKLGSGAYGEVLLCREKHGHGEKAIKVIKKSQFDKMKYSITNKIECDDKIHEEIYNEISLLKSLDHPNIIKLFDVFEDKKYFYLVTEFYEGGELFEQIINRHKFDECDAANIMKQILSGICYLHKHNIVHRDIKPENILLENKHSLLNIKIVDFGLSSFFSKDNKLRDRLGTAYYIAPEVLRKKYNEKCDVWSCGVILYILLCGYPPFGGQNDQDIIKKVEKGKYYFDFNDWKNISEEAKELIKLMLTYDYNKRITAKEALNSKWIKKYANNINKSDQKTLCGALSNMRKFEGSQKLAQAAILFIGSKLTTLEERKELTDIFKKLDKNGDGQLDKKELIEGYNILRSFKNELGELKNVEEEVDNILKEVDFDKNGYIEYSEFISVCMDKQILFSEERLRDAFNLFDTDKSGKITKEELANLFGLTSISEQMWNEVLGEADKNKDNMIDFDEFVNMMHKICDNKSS
row,Structure (SMILES),outcome
1,c1ccc(C(OCCC2CCN(Cc3cccc4cccnc34)CC2)c2ccccc2)cc1,inactive
2,Cc1ccc(C)c(C=CC(=O)NC2CCC(CN3CCC(c4c[nH]c5ccccc45)CC3)CC2)c1 (stereo not drawn),inactive
3,Cc1cc(N)nc2ccc(CNCCc3ccccc3Br)cc12,inactive
4,Fc1ccc(N(c2nc(-c3cc(F)cc(C(F)(F)F)c3)cs2)C2CCNCC2)cc1,inactive
5,CC(Cc1ccc(SC(C)C)cc1)NCC(O)c1cccc(Cl)c1 (stereo not drawn),inactive
6,CC[C@H]1CN2CC[C@@H]1C[C@H]2[C@H](O)c1cc(-c2ccc(F)cc2)nc2ccc(O)cc12,inactive
7,CC(=O)Nc1ccc2[nH]cc(C3CCN(CC4CCN(C(=O)/C=C/c5ccc(Cl)c(Cl)c5)CC4)CC3)c2c1,inactive
8,COc1ccc(O)c(CN2CCN(c3cc(C)ccc3C)CC2)c1,inactive
9,CCN1CC=C(c2c[nH]c3ccccc23)CC1,inactive
10,CC[C@H]1CN2CC[C@H]1C[C@H]2[C@H](O)c1cc(/C=C/c2ccc(F)cc2)nc2ccc(OC)cc12,inactive
11,O=C(NCc1ccc(S(=O)(=O)N2CCC(CN3CCC(c4c[nH]c5ccccc45)CC3)CC2)s1)c1ccccc1,inactive
12,COC(=O)c1ccc(CC(C)NCC(O)c2cccc(Cl)c2Cl)cc1 (stereo not drawn),inactive
13,COCCNCc1cccc(-c2ccc(CN(C(=O)Nc3ccccc3)C3CCN(Cc4ccccc4)CC3)cc2)c1,inactive
14,C=Cc1cc(OC)c2c(c1)c(=O)oc1c2cc(OC)c2c(O)ccc([C@H]3O[C@H]([C@@H](C)O)[C@H](O)[C@H]3O)c21,inactive
15,c1ccc(C(OCCC2CCN(Cc3cccnc3)CC2)c2ccccc2)cc1,inactive
16,N#Cc1ccc(N(CC(=O)NCCc2ccccc2)CC2CC2)c2ccccc12,inactive
17,Cc1ccc(C)c(N2CCN(Cc3ccccc3O)CC2)c1,inactive
18,CC[C@H]1CN2CC[C@H]1C[C@H]2[C@H](O)c1cc(N2CCCC(CO)C2)nc2ccc(OC)cc12 (stereo partly drawn),inactive
19,COc1cccc(CN2CCC(CCOC(c3ccccc3)c3ccc(Cl)cc3)CC2)c1O (stereo not drawn),inactive
20,CN1CC=C(c2c[nH]c3ccc(-c4ccccc4)cc23)CC1,inactive

row,Structure (SMILES),outcome
1,Cc1csc(NC2=NCCN2)n1,inactive
2,CSc1ccc(C[C@@H](C)NC[C@H](O)c2cccc(Cl)c2)cc1,inactive
3,O=C(c1cc(C(F)(F)F)cc(C(F)(F)F)c1)N1CC[C@H](CCN2CCC3(CC2)C(=O)NCN3c2ccccc2)C[C@H]1Cc1ccc(Cl)c(Cl)c1,inactive
4,CC[C@H]1CN2CC[C@H]1C[C@H]2[C@H](O)c1cc(-c2ccc(SC)cc2)nc2ccc(OC)cc12,inactive
5,CC(C)CNCc1cccc(-c2cccc(CN(C(=O)Nc3ccccc3)C3CCN(Cc4ccccc4)CC3)c2)c1,inactive
6,Cc1ccc(CC(C)NCC(O)c2cccc(C(F)(F)F)c2)cc1F (stereo not drawn),inactive
7,O=C(Nc1ccc(Oc2ccccc2)cc1)NC1CCC(CN2CCC(c3c[nH]c4ccccc34)CC2)CC1 (stereo not drawn),inactive
8,O=C(/C=C/c1ccc(Cl)c(Cl)c1)N(Cc1ccccc1)C1CCC(CN2CCC(c3c[nH]c4ccccc34)CC2)CC1 (stereo not drawn),inactive
9,CNCCCCCCOc1ccc(CC(C)NCC(O)c2cccc(C(F)(F)F)c2)cc1 (stereo not drawn),inactive
10,CC[C@H]1CN2CC[C@@H]1C[C@@H]2[C@@H](O)c1cc(-c2ccc(F)cc2)nc2ccc(OC)cc12,inactive
11,COCCNCc1ccc(-c2ccc(CN(C(=O)NC3CCCCC3)C3CCN(Cc4ccccc4)CC3)cc2)cc1,inactive
12,CCCCn1c(C)c(C(=O)OCC)c2cc(OC(C)=O)c(Br)cc21,inactive
13,Cn1cc(CN2CCC(CCOC(c3ccccc3)c3ccccc3)CC2)cn1,inactive
14,O=C(Cc1cc(=O)oc2cc(O)ccc12)NC1CCC(CN2CCC(c3c[nH]c4ccccc34)CC2)CC1 (stereo not drawn),inactive
15,CC(C)c1ccc(C=CC(=O)NC2CCC(CN3CCC(c4c[nH]c5ccccc45)CC3)CC2)cc1 (stereo not drawn),inactive
16,COc1ccc(CC(C)NCC(O)c2cccc(Br)c2)cc1 (stereo not drawn),inactive
17,C=C[C@H]1CN2CC[C@@H]1C[C@H]2[C@H](O)c1cc(-c2ccc(F)cc2)nc2ccc(OC)cc12,inactive
18,CN1CC=C(C=Cc2c[nH]c3ccccc23)CC1,inactive
19,CNCC(O)c1cc(Cl)c(Cl)cc1C (stereo not drawn),inactive
20,[O-]c1n[n+](C2CCCCC2)no1,inactive
